Source: PubChem BioAssay AID743279 (National Center for Advancing Translational Sciences (NCATS), 2014)
The campaign covered roughly 360,000 compounds. About 17,000 (4.7%) were called active. Inconclusive results (about 5%) are left out. For the sample, actives were picked, then their nearest neighbours and some compounds at random. Unmarked numbers belong to inactive results. No stated cut-off is given here; in the data, active means activity change below about -50%; inconclusive means mostly about -30% to -49%; inactive means weaker than that.

Experiment: qHTS for Inhibitors of Inflammasome Signaling: IL-1-beta AlphaLISA Primary Screen
Conditions: THP-1 LPS/ATP IL-1B secretion, 16 h; at 57.5 µM, hits give low values
Summary of the method: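 Secreted IL-1B measured by AlphaLISA bead assay after 16 h compound exposure of THP-1 cells; compounds (final up to 57.5 uM) added 1 h before LPS (250 ng/mL) and ATP (1.25 mM) stimulation; lower signal means less secretion.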
On the % scale 0 is the no-effect control and ±100 the full control effect.

| SMILES | activity change |
| --- | --- |
| Cc1ccccc1C(CC(=O)c1cccs1)C(C#N)C#N (stereo unspecified) | -107% (active) |
| C[C@H]1CN([C@@H](C)CO)C(=O)c2cc(Br)cnc2O[C@H]1CN(C)S(=O)(=O)c1cccs1 | -17.5% |
| CCN1CCN(c2ccc([N+](=O)[O-])cc2C(=O)c2ccc(Cl)cc2)CC1 | -7.81% |
| O=C(OCc1cc(Cl)ccc1OC(F)F)c1cccnc1 | 26% |
| CC(C)N1C(=O)c2ccccc2NC(=O)C1C(=O)NCc1cccs1 (stereo unspecified) | 0% |
| CCn1ccnc1CNC(=O)CC1C(=O)NCCN1Cc1ccc(F)cc1Cl (stereo unspecified) | -0.584% |
| CCS(=O)(=O)N1CCN(C(=O)c2cccs2)CC1 | 38.7% |
| CN1OC[C@@H]2CN(C(=O)c3ccc(-c4ccccc4)cc3)[C@H](c3ccc(-c4cccc(F)c4)cc3)C[C@@H]21 | 56.8% |
| O=C(/C=C/c1cccs1)c1cc(Cl)ccc1OC(=O)N1CCOCC1 | -111% (active) |
| CN(C)c1ccc(/C=N/NC(=O)c2ccc(Cn3cc(Br)cn3)o2)cc1 | -53% (active) |
| COc1cc(C)c(CN2CCN(C(=O)CCC(=O)c3ccc(C)s3)CC2)cc1OC | -4.16% |
| C/C=C/c1ccc(OCCCCN2CCC(C)CC2)c(OC)c1 | -54% (active) |
| CNc1cc(-c2c(OC)cccc2OC)ncn1 | 22.1% |
| O=C(NCCN1CCOCC1)C1CCN(S(=O)(=O)c2ccccc2)CC1 | 0.358% |
| Cc1ccc(CN(C)C[C@@H]2OCc3cnnn3CCCC(=O)N([C@@H](C)CO)C[C@H]2C)cc1 | 13.2% |
| CCCC(C(=O)OCCN(CC)CC)(c1ccccc1)c1ccccc1 | -14.1% |
| CN(c1ccccc1)c1nc(N)c([N+](=O)[O-])c(NCc2ccco2)n1 | -23.7% |
| COc1ccc(CCNC(=O)COC(=O)Cc2cc(OC)c(OC)c(OC)c2)cc1 | 28% |
| Cc1cccc(C)c1N1CCN(S(=O)(=O)N2CCOCC2)CC1 | 0% |
| O=C1CCN(CCc2ccccc2)CCN1CCOc1ccccc1 | 23.9% |
| O=S(=O)(c1ccc(F)cc1)N1CCN(Cc2ccccc2C(F)(F)F)CC1 | 8.37% |
